Results reported in PubChem BioAssay (NCATS).
Results filed as inconclusive are left out. Active and inactive are the calls of the source. Unless noted, the call rests on the fitted dose curve; in most records, active means well fitted curve in the direction sought with a large enough effect; inconclusive means small, poorly fitted or top-dose-only effect, or another doubt; inactive means no such curve, though single readings can be large; an effect the other way counts as inactive or inconclusive.

Columns and labels:
[1] = HPAF-II 24hr Apoptosis Induction qHTS against the NCATS CANVASS Library (AID 1347356); further: 0% is about no effect
How it was run: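 Luminescent caspase-3/7 signal (DEVD substrate, Caspase-Glo) served as read-out, taken 15 min after reagent addition to HPAF-II cells exposed 24 h to compounds.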

[2] = HEK293 18hr Apoptosis Induction qHTS against the NCATS CANVASS Library (AID 1347357); further: 0% is about no effect
How it was run: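 HEK293 cells (500 per well, DMEM with 10% FBS) were treated with natural products, incubated 18 hours at 37 degrees C, then caspase-3/7 activity was read by Caspase-Glo luminescence after 15 min at room temperature.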

[3] = HPAF-II 12hr Apoptosis Induction qHTS against the NCATS CANVASS Library (AID 1347358); further: 0% is about no effect
How it was run: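 500 HPAF-II cells/well; cmpds 11-pt; 12 hr, 37 degrees C/5% CO2; Caspase-Glo 3/7 added, 15 min RT dark; luminescence read. Doxorubicin titration as control.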

[4] = HPAF-II 18hr Apoptosis Induction qHTS against the NCATS CANVASS Library (AID 1347360); further: 0% is about no effect
How it was run: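 HPAF-II cells (500/well, DMEM + 10% FBS) were exposed to compounds for 18 hours at 37 degrees C. Caspase-3/7 activity was then read by Caspase-Glo 3/7 luminescence after 15 min at room temperature.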

[5] = HEK293 12hr Apoptosis Induction qHTS against the NCATS CANVASS Library (AID 1347361); further: 0% is about no effect
How it was run: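 Read-out: Caspase-Glo 3/7 luminescence (DEVD substrate), 15 min RT. Preceded by 12 h compound exposure of HEK293, 500 cells/well, 11-pt qHTS titration; doxorubicin titration as control.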

[6] = molecular target: Luciferin 4-monooxygenase (Photinus pyralis) (UniProt P08659); assay: Firefly luciferase counterscreen qHTS: Assay Interference Panel against the NCATS CANVASS Library (AID 1347363); further: 0% is about no effect
How it was run: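 Purified P. pyralis luciferase was added to compounds (11-point series) preincubated 15 min at room temperature with substrate containing 0.013 mM D-luciferin and 0.013 mM ATP; luminescence was read after 5 min.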

[7] = qHTS for ATAD5 Agonist screened against the NCATS CANVASS Library (AID 1347367);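 further: luciferase reporter driven by ATAD5 which rises upon DNA damage; 0% is about no effect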
How it was run: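 HEK293T cells stably carrying an ATAD5-controlled luciferase reporter (2000 cells/well) attached for 5 hr, then received compounds in an 11-point series for 16hr at 37C. Luminescence was read after a 30 min room-temperature reagent step.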

[8] = MCF7 Cancer Cell Toxicity qHTS against the NCATS CANVASS Library (AID 1347369)
How it was run: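 MCF7, 500 cells/well; cpds 11-pt qHTS; 72 hr, 37C/5% CO2; CellTiterGlo ATP luminescence.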

[9] = 10-beta competent E. coli microbial cell viability qHTS against the NCATS CANVASS Library (AID 1347376); further: 0% is about no effect
How it was run: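 E. coli 10-beta, 0.2 OD; cpds 11-pt; o/n 37C, 5% CO2; BacTiter-Glo 20 min RT; luminescence (ATP) = viable cells. Daunomycin ctrl.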

[10] = DH5-alpha competent E. coli microbial cell viability qHTS against the NCATS CANVASS Library (AID 1347377); details: outcome: dose series up to 46.1 µM unless noted
How it was run: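 qHTS, 11-pt; E. coli DH5-alpha, 0.2 OD; o/n 37C/5% CO2; BacTiter-Glo, 20 min RT; luminescence.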

[11] = qHTS for H2AX Agonists against the NCATS CANVASS Library (AID 1347378); further: 0% is about no effect
How it was run: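 CHO-K1 cells were plated overnight at 37C, then exposed to compounds (concentration series, 0.76% DMSO final) for 3 hr at 37C. Lysates received Eu-cryptate anti-pH2AX (S139) and d2 anti-H2AX antibodies; after 24 hr at room temperature, TR-FRET 665/620 nm ratio was read.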

[12] = Inflammasome Signaling qHTS Counterscreen: IL-1-beta AlphaLISA counterscreen against the NCATS CANVASS Library (AID 1347381);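 further: cell-free check with purified IL-1β in medium and no THP-1 cells; 0% is about no effect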
How it was run: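 Cell-free interference check: compounds added to medium spiked with 4 pg purified IL-1β. Anti-IL-1β acceptor beads (6 ug/mL) with 0.6 nM biotinylated antibody added for 1 h at RT, then streptavidin donor beads (24 ug/mL) for 30 min in the dark. AlphaLISA read at 680/615 nm.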

[13] = Redox Reaction Profiling qHTS: Assay Interference Panel against the NCATS CANVASS Library (AID 1347401);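 further: 100% = activation by 2 µM chloranil control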
How it was run: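 Resazurin (5 uM) conversion to resorufin measured with 200 uM DTT in 50 mM HEPES pH 7.3, 50 mM NaCl. Compounds tested in 11-point qHTS series. Fluorescence (ex 525/em 598 nm) read before and after 15 min dark incubation.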

[14] = qHTS to identify inhibitors of the type 1 interferon - major histocompatibility complex class I in skeletal muscle: primary screen against the NCATS Mechanism Interrogation Plate v5.0 (MIPE) Libary (AID 1347411); further: potency means the concentration at half of the fitted maximal effect; nearly all actives have a fitted effect of over 65% in size
How it was run: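 Luminescence from HiBiT-tagged endogenous HLA-B*08:01 served as the MHC class I read-out. CRISPR-engineered C25cl48 human myoblasts received 4.0 ng/ml IFN-beta plus compound for 24 hrs, with an 11-point, 1:3 series topping at 46 uM final.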

[15] = Primary qHTS for inhibitors of nuclear receptor binding SET domain protein 2 (NSD2) in an isogenic RCH-ACV NSD2 p.E1099K mutant (9B) (AID 1645876); further: potency means the concentration at half of the fitted maximal effect; nearly all actives have a fitted effect of over 70% in size
[16] = Primary qHTS for inhibitors of nuclear receptor binding SET domain protein 2 (NSD2) in an RCH-ACV wild type WT cells (2C) (AID 1645877); further: potency means the concentration at half of the fitted maximal effect; nearly all actives have a fitted effect of over 70% in size
[17] = molecular target: Glutathione peroxidase 1 (Homo sapiens) (UniProt P07203); assay: Primary qHTS Assay for Inhibitors of Recombinant Selenoprotein Glutathione Peroxidase 1 (GPX1) (AID 1845191); further: nearly all actives have a fitted effect of over 65% in size
How it was run: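 Recombinant GPX1 (10 nM final) was preincubated with compound for 30 min at room temperature, then reacted with 1 mM GSH, 0.5 mM CHP, 0.5 mM NADPH and 100 nM glutathione reductase; NADPH fluorescence (340/450 nm) was read at 0 and 15 min.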

[18] = molecular target: Phospholipid hydroperoxide glutathione peroxidase GPX4 (Homo sapiens) (UniProt P36969); assay: Primary qHTS Assay for Inhibitors of Recombinant Selenoprotein Glutathione Peroxidase 4 (GPX4) (AID 1845192); details: outcome: dose series up to 50 µM unless noted; further: on the % scale 0 is the no-effect control and ±100 the full control effect; nearly all actives have a fitted effect of over 65% in size
How it was run: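 GR-coupled readout: 100 nM GR, 1 mM GSH, 0.5 mM NADPH; NADPH fluorescence (ex 340/em 450 nm) read at t=0 and after 15 min RT. GPX4 200 nM, preincubated 30 min with compound; substrate 0.5 mM CHP.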

[19] = qHTS drug screen for cell cycle checkpoint inhibitors in PARPi-resistant BRCA-mutant ovarian cancer cell lines. (AID 1963452; calls by dose curve; further: potency means the concentration at half of the fitted maximal effect); details: PEO1/OlaR viability, CellTiter-Glo luminescence, 96 h; for Z-AUC: stronger effect = lower value
How it was run: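 PEO1, PEO4 and PEO1/OlaR ovarian cancer cells, 600 per well, exposed 96 h at 37C to a dilution series. Viability read by CellTiter-Glo luminescence, normalized to DMSO and empty wells; activity summarized as Z-AUC.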

[20] = qHTS assay to identify inhibitors of the type 1 interferon - major histocompatibility complex class I in skeletal muscle: Counter screen cell viability and HiBit confirmation (AID 1347412); details: iHSKM muscle cells + IFN-b, HiBiT or CellTiter-Glo, 24 h; for activity change, negative = inhibition: at 45.9 µM (top of the series); further: potency means the concentration at half of the fitted maximal effect; on activity change, negative = inhibition: on the % scale 0 is the no-effect control and ±100 the full control effect; on all read-outs here: nearly all actives have a fitted effect of over 60% in size
How it was run: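 HLA-B*08:01–HiBiT knock-in immortalized human myoblasts (C25cl48) stimulated with 4.0 ng/ml human IFN-beta and dosed with compound in a 12-point 1:3 titration (top final 46 uM). After 24 hrs at 37 C, HiBiT lytic luminescence or CellTiter Glo ATP read out.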

[21] = measured here: PEO1 parental Z-AUC

Chain of Glutathione peroxidase 1 (Homo sapiens) (P07203 whole entry, looked up): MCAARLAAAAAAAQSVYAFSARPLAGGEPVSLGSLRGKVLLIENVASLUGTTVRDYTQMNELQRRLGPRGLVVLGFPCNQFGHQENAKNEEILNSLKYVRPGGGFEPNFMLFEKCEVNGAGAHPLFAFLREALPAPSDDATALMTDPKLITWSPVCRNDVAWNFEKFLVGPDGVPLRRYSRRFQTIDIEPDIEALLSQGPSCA
Chain of Phospholipid hydroperoxide glutathione peroxidase GPX4 (Homo sapiens) (P36969 whole entry, looked up): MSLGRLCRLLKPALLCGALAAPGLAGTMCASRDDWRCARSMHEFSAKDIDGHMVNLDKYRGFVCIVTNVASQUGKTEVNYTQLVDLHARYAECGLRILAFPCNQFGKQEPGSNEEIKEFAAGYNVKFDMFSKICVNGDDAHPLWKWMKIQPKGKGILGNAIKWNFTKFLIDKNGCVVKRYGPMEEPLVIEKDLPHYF
Chain of Luciferin 4-monooxygenase (Photinus pyralis) (P08659 whole entry, looked up): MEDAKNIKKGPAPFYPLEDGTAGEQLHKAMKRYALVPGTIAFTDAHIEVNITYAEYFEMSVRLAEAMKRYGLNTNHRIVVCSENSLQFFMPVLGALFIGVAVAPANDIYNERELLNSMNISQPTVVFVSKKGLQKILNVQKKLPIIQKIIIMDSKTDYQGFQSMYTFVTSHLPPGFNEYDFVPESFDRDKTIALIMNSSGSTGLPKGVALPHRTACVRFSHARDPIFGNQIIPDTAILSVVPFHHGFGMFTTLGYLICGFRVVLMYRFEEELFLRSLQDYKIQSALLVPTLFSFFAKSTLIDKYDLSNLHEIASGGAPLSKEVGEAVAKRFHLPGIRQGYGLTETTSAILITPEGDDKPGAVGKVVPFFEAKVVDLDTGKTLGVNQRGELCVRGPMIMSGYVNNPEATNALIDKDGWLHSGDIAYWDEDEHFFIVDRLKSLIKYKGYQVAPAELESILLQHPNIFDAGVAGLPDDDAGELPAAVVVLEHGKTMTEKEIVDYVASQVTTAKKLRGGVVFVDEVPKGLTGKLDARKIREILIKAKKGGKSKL

COC(=O)[C@@]1(C)CCC[C@]2(C)c3cc(OC)ccc3CC[C@@H]12
inactive: outcome [1] | Potency [2] | Potency [3] | Potency [4] | outcome [5] | Potency [6] | Potency [7] | Potency [8] | outcome [9] | outcome [10] | Potency [11] | outcome [12] | Potency [13]

O=C(/C=C\n1cnc(-c2cc(C(F)(F)F)cc(C(F)(F)F)c2)n1)NNc1cnccn1
active: Potency [14] 7390 nM | Potency [15] 2630 nM | Potency [16] 2090 nM | Potency ([20]; HiBiT) 625 nM
-1.63: Z-AUC ([19]; measured here: PEO4 Z-AUC)
inactive: Potency [17] | Potency [18] | Z-AUC [19] -0.586 | activity change, negative = inhibition ([20]; Viability) -1.81%
-2.16: Z-AUC [19, 21]

COc1cc2oc3ccccc3c(=O)c2cc1OC
inactive: outcome [1] | Potency [2] | Potency [3] | Potency [4] | outcome [5] | Potency [7] | Potency [8] | outcome [9] | outcome [10] | Potency [11] | outcome [12] | Potency [13]

CC[C@H]1[C@@H](C)[C@@H](c2cc(OC)c(OC)cc2OC)[C@H](C)[C@@H](c2cc(OC)c(OC)cc2OC)[C@@]12C=C(OC)C(=O)C=C2OC
inactive: outcome [1] | Potency [2] | outcome [5] | Potency [6] | Potency [7] | Potency [8] | outcome [9] | outcome [10] | outcome [12] | Potency [13]

CO[C@@H]1[C@H](O)[C@@H](C)O[C@@H](OC[C@@H]2C(C)OC(=O)/C=C/[C@H](C)C(O[C@@H]3O[C@H](C)CC4(OC(=O)O[C@@H]4C)C3O)[C@@H](C)CC(C)C(=O)/C=C/[C@H]3OC23)[C@@H]1OC (stereo partly specified)
inactive: outcome [1] | Potency [3] | Potency [4] | Potency [6] | Potency [7] | Potency [8] | outcome [9] | outcome [10] | Potency [11] | outcome [12] | Potency [13]

C=C1C(=O)O[C@H]2C[C@H](C)C(/C=C/C(C)=O)=CC[C@H]12
-0.273: Z-AUC ([19]; measured here: PEO4 Z-AUC)
active: Potency [14] 6580 nM | Potency [15] 1480 nM | Potency [16] 1320 nM | Potency ([20]; HiBiT) 3130 nM
inactive: Potency [17] | Potency [18] | Z-AUC [19] 0.205 | activity change, negative = inhibition ([20]; Viability) 64.7%
-0.357: Z-AUC [19, 21]

COc1cc2c3c(n(CCCNCCO)c(=O)c2cc1OC)-c1cc2c(cc1C3=O)OCO2
active: Potency [14] 5870 nM | Potency [15] 26.3 nM | Potency [16] 29.5 nM | Potency [19] 7.8 nM
-1.56: Z-AUC ([19]; measured here: PEO4 Z-AUC)
-2.45: Z-AUC [19, 21]
inactive: Potency [17] | Potency [18] | activity change, negative = inhibition ([20]; HiBiT) -14.1% | activity change, negative = inhibition ([20]; Viability) -9.73%
